Source: paper PMC11006913

Tests used:
PRRX1 [1] = target: PRRX1 (Homo sapiens, UniProt P54821 80-166, F113S); test: PBM; 200 nM protein, PBS; conditions: dsDNA, one strand shown
PRRX1 [2] = target: PRRX1 (Homo sapiens, UniProt P54821 80-166); test: PBM; 200 nM protein, PBS; conditions: dsDNA, one strand shown
Chain of PRRX1 (Homo sapiens, UniProt P54821 80-166) (P54821 80-166): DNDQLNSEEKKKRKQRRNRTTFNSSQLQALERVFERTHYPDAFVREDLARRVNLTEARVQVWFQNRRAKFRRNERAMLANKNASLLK

Chain of PRRX1 (Homo sapiens, UniProt P54821 80-166, F113S) (P54821 80-166 F113S): as the sequence (P54821 80-166) above, with F34S counted along it

CAGAGAGC
binding signal (PRRX1 [1]): 9.56 upbm affinity estimate (log intensity, higher = more binding, comparable within an allelic series)
binding signal (PRRX1 [2]): 9.55 upbm affinity estimate (log intensity, higher = more binding, comparable within an allelic series)

ACGCGCGG
binding signal (PRRX1 [1]): 9.42 upbm affinity estimate (log intensity, higher = more binding, comparable within an allelic series)
binding signal (PRRX1 [2]): 9.29 upbm affinity estimate (log intensity, higher = more binding, comparable within an allelic series)

CTCCGTAC
binding signal (PRRX1 [1]): 9.47 upbm affinity estimate (log intensity, higher = more binding, comparable within an allelic series)
binding signal (PRRX1 [2]): 9.24 upbm affinity estimate (log intensity, higher = more binding, comparable within an allelic series)

CGCGTCAG
binding signal (PRRX1 [1]): 9.4 upbm affinity estimate (log intensity, higher = more binding, comparable within an allelic series)
binding signal (PRRX1 [2]): 9.26 upbm affinity estimate (log intensity, higher = more binding, comparable within an allelic series)

CAGAACCC
binding signal (PRRX1 [1]): 9.51 upbm affinity estimate (log intensity, higher = more binding, comparable within an allelic series)
binding signal (PRRX1 [2]): 9.39 upbm affinity estimate (log intensity, higher = more binding, comparable within an allelic series)

CGTGTGCA
binding signal (PRRX1 [1]): 9.54 upbm affinity estimate (log intensity, higher = more binding, comparable within an allelic series)
binding signal (PRRX1 [2]): 9.31 upbm affinity estimate (log intensity, higher = more binding, comparable within an allelic series)

CCCCAATA
binding signal (PRRX1 [1]): 9.73 upbm affinity estimate (log intensity, higher = more binding, comparable within an allelic series)
binding signal (PRRX1 [2]): 11 upbm affinity estimate (log intensity, higher = more binding, comparable within an allelic series)

ATTACAAC
binding signal (PRRX1 [1]): 10.3 upbm affinity estimate (log intensity, higher = more binding, comparable within an allelic series)
binding signal (PRRX1 [2]): 12.1 upbm affinity estimate (log intensity, higher = more binding, comparable within an allelic series)

AATATGCC
binding signal (PRRX1 [1]): 9.8 upbm affinity estimate (log intensity, higher = more binding, comparable within an allelic series)
binding signal (PRRX1 [2]): 11.1 upbm affinity estimate (log intensity, higher = more binding, comparable within an allelic series)

GCGGTTCC
binding signal (PRRX1 [1]): 9.66 upbm affinity estimate (log intensity, higher = more binding, comparable within an allelic series)
binding signal (PRRX1 [2]): 9.31 upbm affinity estimate (log intensity, higher = more binding, comparable within an allelic series)

GCTCTTCC
binding signal (PRRX1 [1]): 9.47 upbm affinity estimate (log intensity, higher = more binding, comparable within an allelic series)
binding signal (PRRX1 [2]): 9.1 upbm affinity estimate (log intensity, higher = more binding, comparable within an allelic series)

GAATTATC
binding signal (PRRX1 [1]): 10.5 upbm affinity estimate (log intensity, higher = more binding, comparable within an allelic series)
binding signal (PRRX1 [2]): 12.9 upbm affinity estimate (log intensity, higher = more binding, comparable within an allelic series)

CCTGAGGC
binding signal (PRRX1 [1]): 9.1 upbm affinity estimate (log intensity, higher = more binding, comparable within an allelic series)
binding signal (PRRX1 [2]): 9.44 upbm affinity estimate (log intensity, higher = more binding, comparable within an allelic series)

ATCAATTC
binding signal (PRRX1 [1]): 10.1 upbm affinity estimate (log intensity, higher = more binding, comparable within an allelic series)
binding signal (PRRX1 [2]): 11.9 upbm affinity estimate (log intensity, higher = more binding, comparable within an allelic series)

GACGACGC
binding signal (PRRX1 [1]): 9.47 upbm affinity estimate (log intensity, higher = more binding, comparable within an allelic series)
binding signal (PRRX1 [2]): 9.16 upbm affinity estimate (log intensity, higher = more binding, comparable within an allelic series)

GCGCCAGA
binding signal (PRRX1 [1]): 9.32 upbm affinity estimate (log intensity, higher = more binding, comparable within an allelic series)
binding signal (PRRX1 [2]): 9.56 upbm affinity estimate (log intensity, higher = more binding, comparable within an allelic series)

ACCGTGCG
binding signal (PRRX1 [1]): 9.48 upbm affinity estimate (log intensity, higher = more binding, comparable within an allelic series)
binding signal (PRRX1 [2]): 9.43 upbm affinity estimate (log intensity, higher = more binding, comparable within an allelic series)

CGTCTGGA
binding signal (PRRX1 [1]): 9.4 upbm affinity estimate (log intensity, higher = more binding, comparable within an allelic series)
binding signal (PRRX1 [2]): 9.19 upbm affinity estimate (log intensity, higher = more binding, comparable within an allelic series)

CATATTGG
binding signal (PRRX1 [1]): 10 upbm affinity estimate (log intensity, higher = more binding, comparable within an allelic series)
binding signal (PRRX1 [2]): 11.3 upbm affinity estimate (log intensity, higher = more binding, comparable within an allelic series)

CGACGTTA
binding signal (PRRX1 [1]): 9.76 upbm affinity estimate (log intensity, higher = more binding, comparable within an allelic series)
binding signal (PRRX1 [2]): 11.1 upbm affinity estimate (log intensity, higher = more binding, comparable within an allelic series)

CTAGACCC
binding signal (PRRX1 [1]): 9.44 upbm affinity estimate (log intensity, higher = more binding, comparable within an allelic series)
binding signal (PRRX1 [2]): 9.31 upbm affinity estimate (log intensity, higher = more binding, comparable within an allelic series)

AGGTTCGC
binding signal (PRRX1 [1]): 9.34 upbm affinity estimate (log intensity, higher = more binding, comparable within an allelic series)
binding signal (PRRX1 [2]): 9.02 upbm affinity estimate (log intensity, higher = more binding, comparable within an allelic series)

AGCTCGCA
binding signal (PRRX1 [1]): 9.52 upbm affinity estimate (log intensity, higher = more binding, comparable within an allelic series)
binding signal (PRRX1 [2]): 9.05 upbm affinity estimate (log intensity, higher = more binding, comparable within an allelic series)

GAGGCTGC
binding signal (PRRX1 [1]): 9.31 upbm affinity estimate (log intensity, higher = more binding, comparable within an allelic series)
binding signal (PRRX1 [2]): 9.36 upbm affinity estimate (log intensity, higher = more binding, comparable within an allelic series)

ATTTTTAA
binding signal (PRRX1 [1]): 10.4 upbm affinity estimate (log intensity, higher = more binding, comparable within an allelic series)
binding signal (PRRX1 [2]): 12 upbm affinity estimate (log intensity, higher = more binding, comparable within an allelic series)

TAAACTCA
binding signal (PRRX1 [1]): 10.1 upbm affinity estimate (log intensity, higher = more binding, comparable within an allelic series)
binding signal (PRRX1 [2]): 11.1 upbm affinity estimate (log intensity, higher = more binding, comparable within an allelic series)

CCGACCCC
binding signal (PRRX1 [1]): 9.1 upbm affinity estimate (log intensity, higher = more binding, comparable within an allelic series)
binding signal (PRRX1 [2]): 9.36 upbm affinity estimate (log intensity, higher = more binding, comparable within an allelic series)

CCTACTTA
binding signal (PRRX1 [1]): 10.1 upbm affinity estimate (log intensity, higher = more binding, comparable within an allelic series)
binding signal (PRRX1 [2]): 11.6 upbm affinity estimate (log intensity, higher = more binding, comparable within an allelic series)

TTAACAAA
binding signal (PRRX1 [1]): 10.5 upbm affinity estimate (log intensity, higher = more binding, comparable within an allelic series)
binding signal (PRRX1 [2]): 12.4 upbm affinity estimate (log intensity, higher = more binding, comparable within an allelic series)

CGCGGGAC
binding signal (PRRX1 [1]): 9.43 upbm affinity estimate (log intensity, higher = more binding, comparable within an allelic series)
binding signal (PRRX1 [2]): 9.4 upbm affinity estimate (log intensity, higher = more binding, comparable within an allelic series)

AGGTCTTG
binding signal (PRRX1 [1]): 9.4 upbm affinity estimate (log intensity, higher = more binding, comparable within an allelic series)
binding signal (PRRX1 [2]): 9.41 upbm affinity estimate (log intensity, higher = more binding, comparable within an allelic series)

GAAAGACC
binding signal (PRRX1 [1]): 9.56 upbm affinity estimate (log intensity, higher = more binding, comparable within an allelic series)
binding signal (PRRX1 [2]): 9.45 upbm affinity estimate (log intensity, higher = more binding, comparable within an allelic series)

CCCCTTGC
binding signal (PRRX1 [1]): 9.32 upbm affinity estimate (log intensity, higher = more binding, comparable within an allelic series)
binding signal (PRRX1 [2]): 9.53 upbm affinity estimate (log intensity, higher = more binding, comparable within an allelic series)

GCTGGACC
binding signal (PRRX1 [1]): 9.41 upbm affinity estimate (log intensity, higher = more binding, comparable within an allelic series)
binding signal (PRRX1 [2]): 9.43 upbm affinity estimate (log intensity, higher = more binding, comparable within an allelic series)

GCACGTCC
binding signal (PRRX1 [1]): 9.49 upbm affinity estimate (log intensity, higher = more binding, comparable within an allelic series)
binding signal (PRRX1 [2]): 9.27 upbm affinity estimate (log intensity, higher = more binding, comparable within an allelic series)

GCCTCTCA
binding signal (PRRX1 [1]): 9.4 upbm affinity estimate (log intensity, higher = more binding, comparable within an allelic series)
binding signal (PRRX1 [2]): 9.09 upbm affinity estimate (log intensity, higher = more binding, comparable within an allelic series)

CGACGGAA
binding signal (PRRX1 [1]): 9.54 upbm affinity estimate (log intensity, higher = more binding, comparable within an allelic series)
binding signal (PRRX1 [2]): 9.34 upbm affinity estimate (log intensity, higher = more binding, comparable within an allelic series)

AATCATGT
binding signal (PRRX1 [1]): 10.4 upbm affinity estimate (log intensity, higher = more binding, comparable within an allelic series)
binding signal (PRRX1 [2]): 12.2 upbm affinity estimate (log intensity, higher = more binding, comparable within an allelic series)
